Data published in PubChem BioAssay.
Activity calls are given as the source filed them.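 Rule for the calls, unless noted: active = visually confirmed hit in the image check and inhibition above 20%; inconclusive = visually confirmed hit but inhibition not above 20%; inactive = no visual hit in the image check.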

Key:
[1] = inhibitors of TNFa-induced NFkB p65 translocation, primary screen, imaging, HUVEC, MLSMR starter and 10KST1 sets (AID 438;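 active = inhibition above 20% together with a positive visual image hit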;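 note: compound added about 3h40 before a 20 min TNFalpha stimulation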;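 for inhibition: signal is the nuclear over cytoplasmic p65 intensity ratio per well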); conditions: HUVEC TNFa-induced p65 nuclear translocation; cell count: measured here: nuclei count (cytotoxicity indicator), at 2.08 µM; inhibition: at 2 µM, stronger effect = higher value, 0% TNFa-plus-vehicle, 100% no-TNFa wells
[2] = reduction of polyQ htt aggregates in cells – imaging, exon1htt(103Q)mCFP cells, high-content imaging, primary screen (AID 483;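 active = visual image review flags a hit and inhibition of aggregation exceeds 20%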;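 note: compound exposure lasted 3 days before fixation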;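 for nuclei count: percent of the per-plate median nuclei count of sample wells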); conditions: exon1htt(103Q)mCFP cell line, aggregate imaging, at 2 µM; inhibition of aggregation: stronger effect = higher value; nuclei count: measured here: cell count, toxicity
[3] = endothelial E-selectin expression blockers – imaging, HUVEC, immunofluorescence, MLSMR starter and 10KST1 sets, primary screen (AID 487); conditions: HUVEC TNFalpha-induced E-selectin immunofluorescence imaging, at 2 µM; inhibition: stronger effect = higher value; nuclei count: measured here: cell number, toxicity;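 for inhibition: signal is fraction of cell area covered by stained E-selectin grains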;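 for nuclei count: 100% = median nuclei count of all wells on the same plate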
[4] = target: Voltage-gated potassium channel subunit beta-2 (Rattus norvegicus) (UniProt P62483); experiment: inhibitors of rat Kvbeta2 reductase activity – biochemical, NADPH fluorescence, primary screen (AID 622;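 active = fluorescence slope higher than the sample average by over 3 SD, cut at about -0.22 in these data, passing the limit was not always enough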;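 note: slope of raw intensity against log time taken from 70 to 1610 s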); conditions: recombinant KvBeta, 4-cyanobenzaldehyde reduction, at 10 µM, stronger effect = higher value
[5] = target: Voltage-gated potassium channel subunit beta-2 (Rattus norvegicus) (UniProt P62483); experiment: enhancers of rat Kvbeta2 NADPH turnover – biochemical, NADPH fluorescence, primary screen (AID 623;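 active = NADPH fluorescence slope more negative than the mean of all samples by about 3 SD, 99.7% confidence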;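 note: fluorescence intensity change per second fitted from 20 to 320 s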); conditions: Recombinant KvBeta, NADPH fluorescence decrease slope, 10 min; at 10 µM; stronger effect = lower value
[6] = target: Alpha-2C adrenergic receptor (Homo sapiens) (UniProt P18825); experiment: compounds altering alpha2C-coupled GIRK flux – cell-based, HEK293 alpha2C/GIRK1/2, thallium flux, primary screen (AID 624;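 active = fluorescence slope after compound addition differing from the mean of all screened samples at 99.7% confidence, in either direction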;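 note: slope of fluorescence ratio to pre-addition baseline per second over 15 to 24 s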); conditions: thallium flux BTC fluorescence, at 10 µM, actives lie on both sides
[7] = blockers of RIG-like receptor reporter activation – cell-based, Sendai virus stimulus, luciferase, 10K MLSCN set, TLR/RLR signaling modifier project, primary screen (AID 602276;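 active = inhibition at or above 50% at 10 µM; inactive = inhibition below 50%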;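 note: firefly luciferase from ISG56 promoter only with Renilla not read in this screen; 0% = Sendai virus plus DMSO and 100% = medium plus DMSO without virus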); conditions: HEK293 RL24 IRF3 luciferase reporter, at 10 µM, stronger effect = higher value
[8] = TLR3 IRF3 reporter activation blockers – cell-based, poly I:C stimulus, luciferase, 10K MLSCN set, primary screen (AID 602277;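 active = inhibition of the reporter signal at or above 50%; inactive = inhibition below 50%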); conditions: HEK293-TLR3 RL24 IRF3 luciferase reporter, at 10 µM, stronger effect = higher value

Alpha-2C adrenergic receptor (Homo sapiens), sequence (P18825 whole entry, looked up): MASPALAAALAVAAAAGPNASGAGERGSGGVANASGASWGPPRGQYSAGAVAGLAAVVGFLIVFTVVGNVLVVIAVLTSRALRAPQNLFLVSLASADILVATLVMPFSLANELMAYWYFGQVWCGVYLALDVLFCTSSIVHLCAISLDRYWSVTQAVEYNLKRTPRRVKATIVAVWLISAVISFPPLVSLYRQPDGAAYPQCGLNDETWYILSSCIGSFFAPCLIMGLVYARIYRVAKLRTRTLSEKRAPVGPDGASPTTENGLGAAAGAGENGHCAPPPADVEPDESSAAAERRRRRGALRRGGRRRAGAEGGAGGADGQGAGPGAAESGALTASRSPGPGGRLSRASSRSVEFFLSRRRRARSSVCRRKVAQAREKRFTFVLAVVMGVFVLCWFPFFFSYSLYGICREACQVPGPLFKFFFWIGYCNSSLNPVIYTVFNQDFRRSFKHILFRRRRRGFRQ
Voltage-gated potassium channel subunit beta-2 (Rattus norvegicus), sequence (P62483 whole entry, looked up): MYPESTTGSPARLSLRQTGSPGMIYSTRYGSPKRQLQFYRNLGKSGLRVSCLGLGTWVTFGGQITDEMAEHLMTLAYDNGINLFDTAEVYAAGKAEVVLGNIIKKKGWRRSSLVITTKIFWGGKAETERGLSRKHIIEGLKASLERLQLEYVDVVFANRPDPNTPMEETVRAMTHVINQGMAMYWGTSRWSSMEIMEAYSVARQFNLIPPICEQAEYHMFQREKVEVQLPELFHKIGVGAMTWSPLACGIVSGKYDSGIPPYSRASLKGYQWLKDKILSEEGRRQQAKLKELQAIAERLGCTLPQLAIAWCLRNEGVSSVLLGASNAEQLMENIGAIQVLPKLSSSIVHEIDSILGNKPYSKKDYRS

SMILES | cell count [1] | inhibition [1] | inhibition of aggregation [2] | nuclei count [2] [%] | inhibition [3] | nuclei count [3] [%] | fluorescence slope [4] | NADPH fluorescence slope [5] | slope [6] | inhibition [7] | inhibition [8]
CCC(C)NC(=O)C1(C)CCC(=O)N1CCc1ccc(OC)c(OC)c1 (stereo not drawn) | 447 | -5.7% (inactive) | -2.3% (inactive) | 105 | 0.6% (inactive) | 103 | -0.606 (inactive) | -8.3e-06 (inactive) | 0.00621 (inactive) | 5.13% (inactive) | 9.44% (inactive)
COc1ccc(N(CC(=O)O)S(=O)(=O)c2ccc(OC)c(OC)c2)cc1 | 501 | -2.1% (inactive) | -12.1% (inactive) | 99 | -11.5% (inactive) | 111 | -0.475 (inactive) | 6.8e-05 (inactive) | 0.00634 (inactive) | 15.4% (inactive) | 22.3% (inactive)
CCCN1CCN(CCCNC(=O)C2CCCN(c3nc4ccc(OCC)cc4s3)C2)CC1 (stereo not drawn) | 513 | -14% (inactive) | 23.6% (inactive) | 121 | -18.5% (inactive) | 119 | -0.398 (inactive) | -4.5e-05 (inactive) | 0.00402 (inactive) | -9.58% (inactive) | -10.2% (inactive)
Cc1cccc(OCC(=O)N(Cc2cccs2)C2CCS(=O)(=O)C2)c1C (stereo not drawn) | 220 | 2.4% (inactive) | 0.4% (inactive) | 88.1 | -142% (inactive) | 112 | -0.639 (inactive) | -3.9e-05 (inactive) | 0.00768 (inactive) | 13.8% (inactive) | 16.1% (inactive)
O=C(Nc1ccccc1C(F)(F)F)c1cc(S(=O)(=O)N2CCOCC2)ccc1F | 415 | 2.8% (inactive) | 12.8% (inactive) | 62.3 | -247% (inactive) | 107 | -0.619 (inactive) | 2.6e-06 (inactive) | 0.00704 (inactive) | 8.22% (inactive) | 21.8% (inactive)
Cc1ccc(-c2noc(CCC(=O)NC3CCCc4ccccc43)n2)cc1 (stereo not drawn) | 377 | -2% (inactive) | 5.2% (inactive) | 108 | -27.6% (inactive) | 85.8 | -0.411 (inactive) | -3.2e-05 (inactive) | 0.00255 (inactive) | 19.1% (inactive) | 18.8% (inactive)
O=C(Nc1ccc(S(=O)(=O)Nc2ccc(Cl)cc2)cc1)C1CCCO1 (stereo not drawn) | 629 | -6.5% (inactive) | 3.9% (inactive) | 104 | 7.3% (inactive) | 101 | -0.415 (inactive) | -4.8e-05 (inactive) | 0.0052 (inactive) | 14.5% (inactive) | -12.8% (inactive)
CCOC(=O)c1sc(=NC(=O)c2ccc(OC)c(OC)c2)n(C)c1C | 642 | 10.1% (inactive) | 3.7% (inactive) | 93.8 | 47.2% (inactive) | 75.6 | -0.583 (inactive) | -2.7e-05 (inactive) | 0.00657 (inactive) | -16.4% (inactive) | -82.7% (inactive)
CC(C)OC(=O)c1cc(=O)[nH]c2ccccc12 | 267 | 14% (inactive) | 5.3% (inactive) | 94 | -4.6% (inactive) | 92.6 | -0.556 (inactive) | 3e-05 (inactive) | 0.00572 (inactive) | 12.2% (inactive) | 9.33% (inactive)
O=c1c(-c2ccc(Br)cc2)coc2c(CN3CCOCC3)c(O)ccc12 | 557 | -2.4% (inactive) | -1.6% (inactive) | 102 | -9.2% (inactive) | 118 | -0.0321 (active) | 3.3e-05 (inactive) | 0.00611 (inactive) | 2.64% (inactive) | -17.1% (inactive)
CS(=O)(=O)N1CCC(C(=O)NCCC2=CCCCC2)CC1 | 427 | 4.2% (inactive) | 8% (inactive) | 100 | -89.9% (inactive) | 106 | -0.382 (inactive) | -2.9e-05 (inactive) | 0.00662 (inactive) | 12.6% (inactive) | 8.24% (inactive)
COC(=O)CC(C(=O)Nc1cc(C(=O)OC)cc(C(=O)OC)c1)N1CCN(C)CC1 (stereo not drawn) | 661 | -7.5% (inactive) | -3.2% (inactive) | 99.8 | -105% (inactive) | 107 | -0.547 (inactive) | -4.3e-05 (inactive) | 0.00646 (inactive) | -2.88% (inactive) | 9.86% (inactive)
Clc1ccc2c(c1)[C@H]1OCC[C@H]1[C@@H](c1ccco1)N2 | 824 | 5.5% (inactive) | -3.2% (inactive) | 98.8 | -101% (inactive) | 125 | -0.572 (inactive) | -3.2e-05 (inactive) | 0.00552 (inactive) | -42.9% (inactive) | -122% (inactive)
